{"source": "PubChem BioAssay (EPA / NIEHS)", "key": {"[1]": {"read-out": "Epidermal growth factor receptor (EGFR), EGFR (gene 1956)", "assay": "BSK_BE3C_EGFR: BioMAP Diversity Plus: BE3C Assay for Epidermal growth factor receptor (EGFR) Biomarker Activity (AID 2284281)", "conditions": "primary human bronchial epithelial cells", "in_short": "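Human primary bronchial epithelial cells (BE3C system) dosed with chemicals; EGFR measured by ELISA at 24 h, fitted in the positive direction relative to DMSO. Cytotoxicity tracked in parallel cultures by SRB total-protein staining.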"}, "KRT18 (gene 3875)": {"read-out": "KRT18 (gene 3875)", "assay": "BSK_BE3C_Keratin818: BioMAP Diversity Plus: BE3C Assay for Keratin 818 Biomarker Activity (AID 2284282)", "conditions": "primary human bronchial epithelial cells", "in_short": "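Chemicals are added to human lung bronchial epithelial primary cells (BE3C system) and incubated 24 h. Keratin 8/18 is then measured by ELISA, with parallel SRB total-protein staining gauging overt cytotoxicity.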"}, "[2]": {"read-out": "Matrix Metallopeptidase 9 (MMP9), MMP9 (gene 4318)", "assay": "BSK_BE3C_MMP9: BioMAP Diversity Plus: BE3C Assay for Matrix Metallopeptidase 9 (MMP9) Biomarker Activity (AID 2284283)", "conditions": "primary human bronchial epithelial cells", "in_short": "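ELISA read-out of MMP-9 after 24 h compound exposure of human lung bronchial epithelial primary cells (BE3C). Fit in gain direction vs DMSO negative control; total protein by SRB in parallel cultures flagged overt cytotoxicity.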"}, "[3]": {"read-out": "Plasminogen activator inhibitor-1 (PAI1), SERPINE1 (gene 5054)", "assay": "BSK_CASM3C_PAI1: BioMAP Diversity Plus: CASM3C Assay for Plasminogen activator inhibitor-1 (PAI1) Biomarker Activity (AID 2284284)", "conditions": "primary human coronary artery smooth muscle cells"}, "[4]": {"read-out": "Monocyte Chemoattractant Protein-1 (MCP1), CCL2 (gene 6347)", "assay": "BSK_hDFCGF_MCP1: BioMAP Diversity Plus: hDFCGF Assay for Monocyte Chemoattractant Protein-1 (MCP1) Biomarker Activity (AID 2284285)", "conditions": "primary human foreskin fibroblasts", "in_short": "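Human foreskin fibroblasts (hDFCGF system) were exposed to compound and secreted MCP-1 was measured by ELISA after 24 hours. Activity was fitted relative to DMSO. Cytotoxicity was checked by SRB total-protein staining in parallel cultures.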"}, "[5]": {"read-out": "Intercellular Adhesion Molecule 1 (ICAM1), ICAM1 (gene 3383)", "assay": "BSK_hDFCGF_ICAM1: BioMAP Diversity Plus: hDFCGF Assay for Intercellular Adhesion Molecule 1 (ICAM1) Biomarker Activity (AID 2284287)", "conditions": "primary human foreskin fibroblasts", "in_short": "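Primary human foreskin fibroblasts (hDFCGF system) dosed with chemical; ICAM-1 quantified by ELISA at 24 h relative to DMSO. Parallel SRB total-protein staining to assess overt cytotoxicity.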"}, "[6]": {"read-out": "TIMP metallopeptidase inhibitor 2 (TIMP2), TIMP2 (gene 7077)", "assay": "BSK_hDFCGF_TIMP2: BioMAP Diversity Plus: hDFCGF Assay for TIMP metallopeptidase inhibitor 2 (TIMP2) Biomarker Activity (AID 2284289)", "conditions": "primary human foreskin fibroblasts", "in_short": "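Primary human foreskin fibroblasts in the hDFCGF system, dosed for 24 h; TIMP-2 level measured by ELISA, fitted in the positive direction against DMSO; cytotoxicity checked in parallel by sulforhodamine B total protein staining.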"}, "[7]": {"read-out": "Vascular cell adhesion molecule 1 (VCAM1), VCAM1 (gene 7412)", "assay": "BSK_IMphg_VCAM1: BioMAP Diversity Plus: IMphg Assay for Vascular cell adhesion molecule 1 (VCAM1) Biomarker Activity (AID 2284286)", "conditions": "primary human endothelial cells with macrophages", "in_short": "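Human venular endothelial cells co-cultured with macrophages; VCAM-1 quantified by ELISA 24 h after dosing, fitted in the positive direction against DMSO. Cytotoxicity was checked in parallel cultures by SRB total-protein staining (0.1% SRB after 10% TCA fixation, 560 nm).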"}, "CD40, CD40 (gene 958)": {"read-out": "CD40, CD40 (gene 958)", "assay": "BSK_IMphg_CD40: BioMAP Diversity Plus: IMphg Assay for CD40 Biomarker Activity (AID 2284288)", "conditions": "primary human endothelial cells with macrophages", "in_short": "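Venular endothelial cells co-cultured with macrophages (human primary), CD40 measured by ELISA 24 h after dosing. Positive-direction fit vs DMSO baseline; cytotoxicity tracked by SRB total-protein staining in parallel cultures.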"}, "[8]": {"read-out": "Interleukin-1 alpha (IL1a), IL1A (gene 3552)", "assay": "BSK_IMphg_IL1a: BioMAP Diversity Plus: IMphg Assay for Interleukin-1 alpha (IL1a) Biomarker Activity (AID 2284290)", "conditions": "primary human endothelial cells with macrophages", "in_short": "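Human venular endothelial cells co-cultured with macrophages, IMphg system. IL-1α is measured by ELISA 24 h after dosing and fitted in the positive direction against DMSO. Cytotoxicity is assessed by SRB staining of parallel cultures.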"}}, "note": "Values joined by “and” are separate entries in the source; they are usually repeats but may differ in a detail not shown here. Identical values can stand only once. More than one record can exist for a structure, and the calls need not agree. Active and inactive are the calls of the source. How the source made its calls: active means hit-call score of the fitted dose curve at least 0.9, where 1 is the maximum; inactive means score below 0.9.", "data": [{"smiles": "Nc1nc(N)nc(-c2ccccc2)n1", "values": [{"measurement": "outcome", "setting": "[1]", "result": "inactive"}, {"measurement": "outcome", "setting": "KRT18 (gene 3875)", "result": "inactive"}, {"measurement": "outcome", "setting": "[2]", "result": "inactive"}, {"measurement": "outcome", "setting": "[3]", "result": "inactive"}, {"measurement": "outcome", "setting": "[4]", "result": "inactive"}, {"measurement": "outcome", "setting": "[5]", "result": "inactive"}, {"measurement": "outcome", "setting": "[6]", "result": "inactive"}]}, {"smiles": "O=C(O)C(F)(F)C(F)(F)C(F)(F)C(F)(F)C(=O)O", "values": [{"measurement": "outcome", "setting": "[1]", "result": "inactive"}, {"measurement": "outcome", "setting": "KRT18 (gene 3875)", "result": "inactive"}, {"measurement": "outcome", "setting": "[2]", "result": "inactive"}, {"measurement": "outcome", "setting": "[3]", "result": "inactive"}, {"measurement": "outcome", "setting": "[4]", "result": "inactive"}, {"measurement": "outcome", "setting": "[7]", "result": "inactive"}, {"measurement": "outcome", "setting": "[5]", "result": "inactive"}, {"measurement": "outcome", "setting": "CD40, CD40 (gene 958)", "result": "inactive"}, {"measurement": "outcome", "setting": "[6]", "result": "inactive"}, {"measurement": "outcome", "setting": "[8]", "result": "inactive"}]}, {"smiles": "CCCC(C)C(=O)OCC", "note": "(stereo not drawn)", "values": [{"measurement": "outcome", "setting": "[1]", "result": "inactive"}, {"measurement": "outcome", "setting": "KRT18 (gene 3875)", "result": "inactive"}, {"measurement": "outcome", "setting": "[2]", "result": "inactive"}, {"measurement": "outcome", "setting": "[3]", "result": "inactive"}, {"measurement": "outcome", "setting": "[4]", "result": "inactive"}, {"measurement": "outcome", "setting": "[5]", "result": "inactive"}, {"measurement": "outcome", "setting": "[6]", "result": "inactive"}]}, {"smiles": "c1ccc(Nc2cccc3ccccc23)cc1", "values": [{"measurement": "AC50", "setting": "[1]", "result": "17.6 µM (active) and 37 µM (active)"}, {"measurement": "AC50", "setting": "KRT18 (gene 3875)", "result": "20 µM (active)"}, {"measurement": "AC50", "setting": "[2]", "result": "20 µM (active) and 26.6 µM (active)"}, {"measurement": "outcome", "setting": "[3]", "result": "inactive"}, {"measurement": "AC50", "setting": "[4]", "result": "20.8 µM (active) and 14.2 µM (active)"}, {"measurement": "AC50", "setting": "[5]", "result": "33.6 µM (active) and 34.1 µM (active)"}, {"measurement": "AC50", "setting": "[6]", "result": "33 µM (active) and 31.1 µM (active)"}]}, {"smiles": "CCCCCCCCCCCC(=O)N(C)CC(=O)O", "values": [{"measurement": "outcome", "setting": "[1]", "result": "inactive"}, {"measurement": "outcome", "setting": "KRT18 (gene 3875)", "result": "inactive"}, {"measurement": "outcome", "setting": "[2]", "result": "inactive"}, {"measurement": "outcome", "setting": "[3]", "result": "inactive"}, {"measurement": "AC50", "setting": "[4]", "result": "5.84 µM (active)"}, {"measurement": "outcome", "setting": "[4]", "result": "inactive"}, {"measurement": "outcome", "setting": "[5]", "result": "inactive"}, {"measurement": "outcome", "setting": "[6]", "result": "inactive"}]}, {"smiles": "Oc1ccccc1Cc1ccccc1O", "values": [{"measurement": "outcome", "setting": "[1]", "result": "inactive"}, {"measurement": "outcome", "setting": "KRT18 (gene 3875)", "result": "inactive"}, {"measurement": "AC50", "setting": "[2]", "result": "20 µM (active)"}, {"measurement": "outcome", "setting": "[2]", "result": "inactive"}, {"measurement": "outcome", "setting": "[3]", "result": "inactive"}, {"measurement": "outcome", "setting": "[4]", "result": "inactive"}, {"measurement": "outcome", "setting": "[5]", "result": "inactive"}, {"measurement": "outcome", "setting": "[6]", "result": "inactive"}]}, {"smiles": "C[N+](C)(C)CCCNS(=O)(=O)C(F)(F)C(F)(F)C(F)(F)C(F)(F)C(F)(F)C(F)(F)C(F)(F)C(F)(F)F", "values": [{"measurement": "outcome", "setting": "[1]", "result": "inactive"}, {"measurement": "outcome", "setting": "KRT18 (gene 3875)", "result": "inactive"}, {"measurement": "outcome", "setting": "[2]", "result": "inactive"}, {"measurement": "outcome", "setting": "[3]", "result": "inactive"}, {"measurement": "AC50", "setting": "[4]", "result": "44.8 µM (active) and 44.4 µM (active)"}, {"measurement": "AC50", "setting": "[7]", "result": "13.9 µM (active) and 22.4 µM (active)"}, {"measurement": "outcome", "setting": "[5]", "result": "inactive"}, {"measurement": "AC50", "setting": "CD40, CD40 (gene 958)", "result": "21.8 µM (active) and 23.9 µM (active)"}, {"measurement": "AC50", "setting": "[6]", "result": "8.16 µM (active)"}, {"measurement": "outcome", "setting": "[6]", "result": "inactive"}, {"measurement": "outcome", "setting": "[8]", "result": "inactive"}]}, {"smiles": "CC(CCC(=O)O)(c1ccc(O)cc1)c1ccc(O)cc1", "values": [{"measurement": "outcome", "setting": "[1]", "result": "inactive"}, {"measurement": "outcome", "setting": "KRT18 (gene 3875)", "result": "inactive"}, {"measurement": "outcome", "setting": "[2]", "result": "inactive"}, {"measurement": "outcome", "setting": "[3]", "result": "inactive"}, {"measurement": "outcome", "setting": "[4]", "result": "inactive"}, {"measurement": "outcome", "setting": "[5]", "result": "inactive"}, {"measurement": "outcome", "setting": "[6]", "result": "inactive"}]}, {"smiles": "CC(C)C(=O)OCCc1ccccc1", "values": [{"measurement": "outcome", "setting": "[1]", "result": "inactive"}, {"measurement": "AC50", "setting": "KRT18 (gene 3875)", "result": "0.522 µM (active)"}, {"measurement": "outcome", "setting": "KRT18 (gene 3875)", "result": "inactive"}, {"measurement": "outcome", "setting": "[2]", "result": "inactive"}, {"measurement": "outcome", "setting": "[3]", "result": "inactive"}, {"measurement": "outcome", "setting": "[4]", "result": "inactive"}, {"measurement": "outcome", "setting": "[5]", "result": "inactive"}, {"measurement": "outcome", "setting": "[6]", "result": "inactive"}]}]}
